Experimental data taken from the supplement of paper PMC6555819.

How the values were obtained:
Assay in all cases: PBM binding z-score (relative to random genomic background probes); higher = stronger binding; sequences stand for … in GC…GCGATTGACAGCGTAGAATGAAGG
[1] = tested on: FXR:RXRa (NR concentration 270 nM, RXRa partner concentration 90 nM)
In short: (§1)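 Ligand-free nuclear receptor dimers were bound for 1 h to custom Agilent 4×180K protein-binding microarrays. Detection used antibodies against each partner (one per run). Binding z-scores rest on regression-normalized fluorescence, with random background probes as the reference.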

[2] = tested on: LXRa:RXRa (NR concentration 270 nM, RXRa partner concentration 90 nM)
In short: as §1

[3] = tested on: LXRa homodimer (NR concentration 270 nM)
In short: as §1

[4] = tested on: LXRb:RXRa (NR concentration 270 nM, RXRa partner concentration 90 nM)
In short: as §1

[5] = tested on: LXRb homodimer (NR concentration 270 nM)
In short: as §1

[6] = tested on: PPARa:RXRa (NR concentration 270 nM, RXRa partner concentration 90 nM)
In short: as §1

[7] = tested on: PPARg:RXRa (NR concentration 180 nM, RXRa partner concentration 90 nM)
In short: as §1

[8] = tested on: PPARg:RXRa 270nM:90nM, anti-RXR (NR concentration 270 nM, RXRa partner concentration 90 nM)
In short: as §1

[9] = tested on: PPARg:RXRa 30nM:10nM, anti-RXR (NR concentration 30 nM, RXRa partner concentration 10 nM)
In short: as §1

[10] = tested on: PPARg:RXRa 90nM:30nM, anti-RXR (NR concentration 90 nM, RXRa partner concentration 30 nM)
In short: as §1

[11] = tested on: PPARg:RXRa DBDmut IVT, anti-RXR (DBD mutation: RXRa K156A/R161A, NR concentration 270 nM, RXRa partner concentration 90 nM)
In short: as §1

[12] = tested on: PPARg:RXRa IVT, anti-PPARg (NR concentration 270 nM, RXRa partner concentration 90 nM)
In short: as §1

[13] = tested on: PPARg DBDmut:RXRa IVT, anti-PPARg (DBD mutation: PPARg1 K132A/R137A, NR concentration 270 nM, RXRa partner concentration 90 nM)
In short: as §1

[14] = tested on: PPARg DBDmut IVT, anti-PPARg (DBD mutation: PPARg1 K132A/R137A, NR concentration 270 nM)
In short: as §1

[15] = tested on: PPARg homodimer (NR concentration 180 nM)
In short: as §1

[16] = tested on: PXR:RXRa (NR concentration 270 nM, RXRa partner concentration 90 nM)
In short: as §1

[17] = tested on: PXR homodimer (NR concentration 270 nM)
In short: as §1

[18] = tested on: RARa:RXR (NR concentration 270 nM, RXRa partner concentration 90 nM)
In short: as §1

[19] = tested on: RARa homodimer (NR concentration 270 nM)
In short: as §1

[20] = tested on: RARb:RXRa (NR concentration 270 nM, RXRa partner concentration 90 nM)
In short: as §1

Sequence | PBM binding z-score [1] | PBM binding z-score [2] | PBM binding z-score [3] | PBM binding z-score [4] | PBM binding z-score [5] | PBM binding z-score [6] | PBM binding z-score [7] | PBM binding z-score [8] | PBM binding z-score [9] | PBM binding z-score [10] | PBM binding z-score [11] | PBM binding z-score [12] | PBM binding z-score [13] | PBM binding z-score [14] | PBM binding z-score [15] | PBM binding z-score [16] | PBM binding z-score [17] | PBM binding z-score [18] | PBM binding z-score [19] | PBM binding z-score [20]
CAATCTAGGTCACCGGAAGGTCAAAGTCCGCATG | 6.51 | 6.15 | 6.06 | 5.42 | 1.92 | 6.32 | 10 | 7.96 | 6.12 | 8.12 | 8.34 | 8.62 | 2.22 | 1.39 | 7.89 | 5.96 | 2.44 | 7.4 | 3.19 | 5.41
AGTCAAAGTTCACTAGTTAACGTAAGATTCAGCT | 5.06 | 5.13 | 2.97 | 2.92 | 1.03 | 4.06 | 5.33 | 5.73 | 2.56 | 4.89 | 0.662 | 2.31 | 1.15 | 0.981 | 2.52 | 4.28 | 3.24 | 2.94 | 1.15 | 4.76
TCTCGGAGGACACGAAGCTCAGAGCTTTCCAGAG | 0.39 | -0.167 | -0.771 | -0.53 | -1.25 | -0.0868 | -0.122 | 0.617 | 1.74 | 1.27 | 1.41 | -0.21 | -1.23 | -1.14 | -0.926 | -0.254 | -0.712 | -0.204 | -0.988 | 1.24
CGTACTAGGTCAGAACAGGACAGTGAAGGATGAT | 1.43 | 1.05 | 0.203 | 0.274 | -0.0494 | 2.29 | 4.39 | 3.35 | 1.31 | 2.31 | 6.87 | 6.46 | 1.58 | 0.904 | 1.06 | 1.05 | 0.324 | 1.26 | 0.637 | 3.05
GATACAGGGTCAAGGCCCGAGTACGCGTATTGAT | 6.52 | 4.01 | -0.361 | 3.39 | -0.411 | 5.39 | 5.65 | 5.62 | 2.48 | 4.12 | 2.09 | 3.66 | 0.597 | -0.396 | 1.27 | 3.48 | 0.163 | 4.6 | 0.3 | 4.31
CGAACTAGGTCATCCAGGACACTGAATACATTGA | 4.41 | 3.1 | 0.974 | 2.29 | 0.265 | 4.94 | 7.9 | 6.43 | 3.85 | 5.81 | 8.38 | 8.23 | 3.17 | 1.12 | 2.19 | 2.31 | 1.65 | 2.99 | 1.29 | 3.98
AGAATGAGTTTACCAAAGATCAGGGAAACGCTTG | -0.512 | 2.97 | -0.355 | -0.0367 | -0.632 | 0.0717 | 0.658 | 0.55 | 0.448 | 0.452 | -0.401 | -0.237 | 0.734 | -0.0652 | -0.566 | 0.296 | 0.241 | -0.198 | -0.325 | 0.347
CGAACTAGGTCATAGACAGGACAGTGAATAGTAA | 3.32 | 2.16 | 0.422 | 1.64 | -0.534 | 4.33 | 7.56 | 6.26 | 3.94 | 5.68 | 7.81 | 8.39 | 2.54 | 1.39 | 1.46 | 1.43 | 0.213 | 2.07 | 0.165 | 3.55
CAAACTAGGTCACCGGAAGGTCAAATTCCGCATG | 6.25 | 6.28 | 5.9 | 5.82 | 1.95 | 6.06 | 9.94 | 8.01 | 6.22 | 7.81 | 8.5 | 8.8 | 3.05 | 2.87 | 7.39 | 6.11 | 2.46 | 7.62 | 3.35 | 5.12
ACCATTAGTTGAGACGAGGGCAACCGATAGGTTG | 0.428 | 0.177 | 3.5e-05 | 0.214 | -0.155 | 0.553 | 0.56 | -0.0707 | 0.0624 | -0.228 | 0.237 | 0.503 | 0.491 | -0.276 | 0.403 | 1.5 | 0.41 | 1.48 | -0.14 | 1.18
TCCTATAGGTAAAGGTGAAAGTCGAACGATATGA | 1.05 | 1.25 | -0.0559 | 1.25 | -0.199 | 3.07 | 2.77 | 3.93 | 3.81 | 3.96 | 2.74 | 3.09 | 0.482 | 0.679 | 0.768 | 1.12 | -0.316 | 1.49 | 0.203 | 1.96
CTTAGCAGGCCAGGGTCACTCAAGCATTTCGCTT | 2.22 | 1.69 | -0.276 | 2.19 | -0.331 | 3.33 | 0.864 | 1.93 | -0.113 | 1.06 | 1.45 | 1.72 | -0.582 | -0.865 | 0.785 | 2.67 | -0.227 | 3.2 | -0.241 | 2.81
AGTCAAAGTTGACTAGGTAACGTAAGATTCAGCT | -0.527 | -0.187 | -0.527 | -0.137 | -0.608 | 1.41 | 2.01 | 2.7 | 0.453 | 1.91 | 1.93 | 2.8 | 0.549 | 0.744 | -0.383 | -0.11 | -0.595 | 0.0496 | -0.0612 | 1.13
AGAACGAGGGCACGCTGAGTCGATAGCAGAGTAG | 0.534 | 0.569 | -0.415 | -0.0914 | -1.26 | 1.98 | 2.05 | 1.66 | 0.0721 | 0.871 | 4.27 | 3.81 | 0.34 | 0.0245 | -0.314 | 0.266 | -0.486 | 0.489 | -0.608 | 2.42
